# In ChEMBL document CHEMBL3988442, “University of Dundee, Small-Polar-MMV Screening Library” (2021):
# For some assays here: Potency and affinity values are given separately.
# What was measured:
# Set-up in all cases: scale not given: direction of the effect not stated beside the values
# [1] = target: Protein translocase subunit SecA (Escherichia coli (strain K12)) (UniProt P10408); experiment: Assay to Identify E. coli SecA ATPase Inhibitors; assay type: functional; details: 30 µM
# [2] = target: T1, Ubiquitin-activating enzyme e1, putative (Leishmania donovani (strain BPK282A1)) (UniProt E9BSI1); experiment: Leishmania donovani Ubiquitin Activating Enzyme (LdE1); assay type: functional; details: 30 µM
# T1 sequence (whole entry): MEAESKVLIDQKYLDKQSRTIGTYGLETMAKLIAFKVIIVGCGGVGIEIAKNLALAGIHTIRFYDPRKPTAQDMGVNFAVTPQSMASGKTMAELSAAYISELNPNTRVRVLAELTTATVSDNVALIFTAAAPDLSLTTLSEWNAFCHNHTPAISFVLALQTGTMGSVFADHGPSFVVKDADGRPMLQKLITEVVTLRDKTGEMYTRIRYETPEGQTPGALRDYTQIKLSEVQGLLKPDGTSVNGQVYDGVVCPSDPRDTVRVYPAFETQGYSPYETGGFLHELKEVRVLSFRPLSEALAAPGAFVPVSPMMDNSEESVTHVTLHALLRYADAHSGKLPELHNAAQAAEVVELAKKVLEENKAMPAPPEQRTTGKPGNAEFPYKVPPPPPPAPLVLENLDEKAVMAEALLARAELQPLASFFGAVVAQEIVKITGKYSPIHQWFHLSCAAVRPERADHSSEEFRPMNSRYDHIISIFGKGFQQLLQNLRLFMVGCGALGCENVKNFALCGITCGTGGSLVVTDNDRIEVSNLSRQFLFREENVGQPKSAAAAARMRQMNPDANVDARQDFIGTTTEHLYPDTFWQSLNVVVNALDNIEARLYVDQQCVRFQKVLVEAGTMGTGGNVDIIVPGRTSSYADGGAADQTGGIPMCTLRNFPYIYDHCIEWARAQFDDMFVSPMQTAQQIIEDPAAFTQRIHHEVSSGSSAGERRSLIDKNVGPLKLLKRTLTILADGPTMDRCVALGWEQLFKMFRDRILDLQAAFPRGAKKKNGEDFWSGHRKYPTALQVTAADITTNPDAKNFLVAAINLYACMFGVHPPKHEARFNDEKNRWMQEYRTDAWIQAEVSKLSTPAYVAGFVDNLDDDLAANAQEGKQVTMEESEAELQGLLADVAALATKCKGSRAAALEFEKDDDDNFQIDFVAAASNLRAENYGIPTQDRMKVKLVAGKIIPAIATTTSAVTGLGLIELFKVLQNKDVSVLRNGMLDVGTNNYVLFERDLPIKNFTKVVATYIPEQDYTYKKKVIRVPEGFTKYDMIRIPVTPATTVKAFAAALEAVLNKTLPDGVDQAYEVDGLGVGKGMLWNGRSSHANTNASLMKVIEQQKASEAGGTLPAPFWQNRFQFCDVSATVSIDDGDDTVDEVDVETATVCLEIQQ
# [3] = target: AMP-activated protein kinase, AMPK (Homo sapiens) (UniProt P54646+O43741+P54619+Q9UGJ0+Q9Y478+Q13131+Q9UGI9); experiment: AMP-dependent Kinase enzyme assay. An in vitro enzyme assay that detects ADP turnover that is directly proportional to AMPK activity. This uses naive AMPK that is activated during the assay with MK-8722; assay type: functional; details: 30 µM
# [4] = target: Sialic acid-binding Ig-like lectin 9 (Homo sapiens) (UniProt Q9Y336); experiment: Hs-Siglec9 ALPHAscreen SOP 20170721; details: 10 µM
# Trypanosoma cruzi = experiment: Trypanosoma cruzi phosphomannomutase and mannose-1-phosphate guanylyltransferase assay; assay type: functional; details: 10 µM
# [5] = target: T2, Arginase-2, mitochondrial (Homo sapiens) (UniProt P78540); experiment: in vitro enzyme assay to detect the production of urea directly proportional to the activity of Arginase II; assay type: functional; details: 33.3 µM; further: in the data most compounds retested in dose-response had high values
# T2 sequence (whole entry): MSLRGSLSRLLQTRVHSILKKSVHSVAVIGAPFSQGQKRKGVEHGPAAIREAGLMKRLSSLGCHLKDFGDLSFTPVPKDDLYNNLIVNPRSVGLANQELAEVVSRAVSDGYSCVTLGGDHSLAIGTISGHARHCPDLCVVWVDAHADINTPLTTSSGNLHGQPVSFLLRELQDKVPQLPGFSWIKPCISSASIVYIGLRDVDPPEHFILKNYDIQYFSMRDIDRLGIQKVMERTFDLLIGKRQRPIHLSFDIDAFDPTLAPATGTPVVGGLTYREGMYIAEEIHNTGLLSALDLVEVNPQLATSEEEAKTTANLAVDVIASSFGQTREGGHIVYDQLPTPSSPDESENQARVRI
# [6] = target: T3, Proteasome subunit beta (Trypanosoma cruzi) (UniProt O96673); experiment: Trypanosoma cruzi proteasome chymotrypsin-like activity (TcProtChymo) assay.; further: in the data most compounds retested in dose-response had high values; assay type: functional; details: 9.37 µM
# T3 sequence (whole entry): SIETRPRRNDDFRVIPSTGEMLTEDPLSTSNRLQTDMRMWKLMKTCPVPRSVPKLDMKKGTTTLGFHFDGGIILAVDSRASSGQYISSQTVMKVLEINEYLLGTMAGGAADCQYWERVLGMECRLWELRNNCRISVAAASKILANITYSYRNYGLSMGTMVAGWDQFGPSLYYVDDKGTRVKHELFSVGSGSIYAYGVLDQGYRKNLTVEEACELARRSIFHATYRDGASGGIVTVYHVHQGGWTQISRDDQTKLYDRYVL
# Homo sapiens = species on record: Homo sapiens; experiment: To identify inhibition of the IFN signalling (Jak-Stat) pathway via expression of an eGFP reporter gene under the control of an IFN-stimulated response element (ISRE) containing MxA promoter.; assay type: functional; details: 30 µM
# [7] = target: T4, Tyrosyl-tRNA synthetase, putative (Trypanosoma cruzi (strain CL Brener)) (UniProt Q4DSP6); experiment: Trypanosoma cruzi tyrosyl tRNA synthetase (TcYRS) _High Tyrosine SOP; assay type: functional; details: 30 µM; further: in the data most compounds retested in dose-response had high values
# T4 sequence (whole entry): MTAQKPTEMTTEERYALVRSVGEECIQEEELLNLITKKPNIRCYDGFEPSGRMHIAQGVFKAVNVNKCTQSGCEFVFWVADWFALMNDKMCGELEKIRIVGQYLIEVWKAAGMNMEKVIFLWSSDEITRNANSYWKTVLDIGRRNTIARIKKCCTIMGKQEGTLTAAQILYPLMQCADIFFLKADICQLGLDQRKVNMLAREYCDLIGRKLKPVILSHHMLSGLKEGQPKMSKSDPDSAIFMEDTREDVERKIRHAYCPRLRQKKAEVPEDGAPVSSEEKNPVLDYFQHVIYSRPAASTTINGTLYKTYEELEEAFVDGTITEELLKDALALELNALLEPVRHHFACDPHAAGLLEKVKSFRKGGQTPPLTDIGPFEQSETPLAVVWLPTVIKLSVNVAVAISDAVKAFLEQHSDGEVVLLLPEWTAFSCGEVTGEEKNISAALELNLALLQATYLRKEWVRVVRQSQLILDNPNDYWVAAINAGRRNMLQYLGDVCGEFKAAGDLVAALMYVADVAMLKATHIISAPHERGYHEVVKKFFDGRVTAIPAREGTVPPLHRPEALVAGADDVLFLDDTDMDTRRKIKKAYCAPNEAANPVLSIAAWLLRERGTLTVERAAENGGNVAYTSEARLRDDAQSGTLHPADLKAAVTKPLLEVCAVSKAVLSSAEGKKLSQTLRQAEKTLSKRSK
# [8] = target: T4, Tyrosyl-tRNA synthetase, putative (Trypanosoma cruzi (strain CL Brener)); experiment: Trypanosoma cruzi tyrosyl tRNA synthetase (TcYRS) SOP; assay type: functional; details: 30 µM
# [9] = target: Chromo domain-containing protein 1 (Saccharomyces cerevisiae (strain ATCC 204508 / S288c) (Baker's yeast)) (UniProt P32657); experiment: ScCHD-1 Enzyme Inhibition Assay; assay type: functional; details: 30 µM; further: in the data most compounds retested in dose-response had high values
# Sequence of Chromo domain-containing protein 1 (Saccharomyces cerevisiae (strain ATCC 204508 / S288c) (Baker's yeast)) (P32657 whole entry, the tested form may be a part): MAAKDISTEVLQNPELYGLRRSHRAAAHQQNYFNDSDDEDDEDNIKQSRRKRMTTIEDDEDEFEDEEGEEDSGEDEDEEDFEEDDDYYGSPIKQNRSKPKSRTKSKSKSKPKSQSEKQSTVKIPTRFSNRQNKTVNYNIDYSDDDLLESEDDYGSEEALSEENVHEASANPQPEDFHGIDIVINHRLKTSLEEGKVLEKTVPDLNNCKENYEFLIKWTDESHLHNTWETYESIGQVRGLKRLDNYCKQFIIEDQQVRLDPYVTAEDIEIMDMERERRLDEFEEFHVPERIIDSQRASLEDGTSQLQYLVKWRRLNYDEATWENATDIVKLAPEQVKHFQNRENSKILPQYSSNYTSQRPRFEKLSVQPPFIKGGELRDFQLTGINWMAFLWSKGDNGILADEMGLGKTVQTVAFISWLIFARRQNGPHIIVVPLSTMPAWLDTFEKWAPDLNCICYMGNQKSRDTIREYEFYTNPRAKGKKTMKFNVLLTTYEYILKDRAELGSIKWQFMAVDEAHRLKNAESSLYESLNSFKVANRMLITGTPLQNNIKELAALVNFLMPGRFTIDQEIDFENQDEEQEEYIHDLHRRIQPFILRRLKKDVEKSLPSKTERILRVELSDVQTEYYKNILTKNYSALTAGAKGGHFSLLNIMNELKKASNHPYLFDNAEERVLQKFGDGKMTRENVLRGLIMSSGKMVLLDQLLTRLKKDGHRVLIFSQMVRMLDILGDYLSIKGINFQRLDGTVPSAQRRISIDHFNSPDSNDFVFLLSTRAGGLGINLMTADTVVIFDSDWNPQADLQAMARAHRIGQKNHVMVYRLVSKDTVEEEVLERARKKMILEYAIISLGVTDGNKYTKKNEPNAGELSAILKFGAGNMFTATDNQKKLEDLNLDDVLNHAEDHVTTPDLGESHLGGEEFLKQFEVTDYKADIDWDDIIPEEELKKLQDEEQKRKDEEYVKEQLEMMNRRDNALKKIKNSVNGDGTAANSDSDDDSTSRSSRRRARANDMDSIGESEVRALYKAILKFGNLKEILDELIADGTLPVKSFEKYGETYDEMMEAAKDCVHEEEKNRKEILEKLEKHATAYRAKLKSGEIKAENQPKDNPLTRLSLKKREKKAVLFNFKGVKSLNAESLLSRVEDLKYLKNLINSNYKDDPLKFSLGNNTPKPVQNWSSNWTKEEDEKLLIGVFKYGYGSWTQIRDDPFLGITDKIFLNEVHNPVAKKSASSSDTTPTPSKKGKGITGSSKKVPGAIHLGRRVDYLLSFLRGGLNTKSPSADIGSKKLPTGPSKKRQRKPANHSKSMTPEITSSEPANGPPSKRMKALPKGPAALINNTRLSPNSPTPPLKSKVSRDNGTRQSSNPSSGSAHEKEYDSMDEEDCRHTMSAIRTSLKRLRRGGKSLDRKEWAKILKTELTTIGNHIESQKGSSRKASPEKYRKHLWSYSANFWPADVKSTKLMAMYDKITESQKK
# Sequence of Protein translocase subunit SecA (Escherichia coli (strain K12)) (P10408 whole entry): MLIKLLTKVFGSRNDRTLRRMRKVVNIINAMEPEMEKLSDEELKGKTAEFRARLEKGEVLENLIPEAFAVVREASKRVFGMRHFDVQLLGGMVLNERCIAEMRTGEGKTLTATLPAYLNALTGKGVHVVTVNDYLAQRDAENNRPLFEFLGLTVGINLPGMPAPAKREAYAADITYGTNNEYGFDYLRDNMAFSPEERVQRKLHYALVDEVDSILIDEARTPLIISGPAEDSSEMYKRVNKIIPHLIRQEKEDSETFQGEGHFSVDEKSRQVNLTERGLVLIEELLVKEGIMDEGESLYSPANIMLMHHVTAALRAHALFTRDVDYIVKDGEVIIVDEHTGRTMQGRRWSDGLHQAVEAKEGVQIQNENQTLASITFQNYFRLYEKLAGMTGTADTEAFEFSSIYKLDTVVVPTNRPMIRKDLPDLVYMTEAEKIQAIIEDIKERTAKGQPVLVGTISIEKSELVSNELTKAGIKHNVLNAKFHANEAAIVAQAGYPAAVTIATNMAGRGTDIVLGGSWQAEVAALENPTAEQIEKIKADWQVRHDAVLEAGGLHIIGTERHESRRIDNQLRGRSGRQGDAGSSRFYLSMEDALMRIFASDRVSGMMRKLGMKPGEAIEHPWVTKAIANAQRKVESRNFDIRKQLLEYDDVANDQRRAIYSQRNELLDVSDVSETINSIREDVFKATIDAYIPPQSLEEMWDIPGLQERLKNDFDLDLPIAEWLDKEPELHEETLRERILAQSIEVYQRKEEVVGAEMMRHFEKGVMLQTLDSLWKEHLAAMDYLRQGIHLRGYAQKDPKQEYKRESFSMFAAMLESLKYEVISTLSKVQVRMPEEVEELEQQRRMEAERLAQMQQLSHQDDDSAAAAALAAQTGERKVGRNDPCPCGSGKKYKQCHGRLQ
# Sequence of Sialic acid-binding Ig-like lectin 9 (Homo sapiens) (Q9Y336 whole entry): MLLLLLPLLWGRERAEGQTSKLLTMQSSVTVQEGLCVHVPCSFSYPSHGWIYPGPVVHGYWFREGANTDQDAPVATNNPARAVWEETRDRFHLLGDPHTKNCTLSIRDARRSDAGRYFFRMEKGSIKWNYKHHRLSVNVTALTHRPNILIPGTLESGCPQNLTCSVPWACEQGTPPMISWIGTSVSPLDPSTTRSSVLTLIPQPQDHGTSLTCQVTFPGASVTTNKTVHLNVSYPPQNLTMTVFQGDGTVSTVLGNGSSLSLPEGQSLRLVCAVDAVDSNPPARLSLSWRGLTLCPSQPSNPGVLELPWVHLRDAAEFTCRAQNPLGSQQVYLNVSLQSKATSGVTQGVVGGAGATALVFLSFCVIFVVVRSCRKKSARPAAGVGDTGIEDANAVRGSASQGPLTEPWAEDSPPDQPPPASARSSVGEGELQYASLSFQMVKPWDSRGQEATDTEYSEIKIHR
SMILES,Percent Effect [1] [%],Percent Effect [2] [%],Percent Effect [3] [%],Percent Effect [4] [%],Percent Effect (Trypanosoma cruzi) [%],Percent Effect [5] [%],Percent Effect [6] [%],Percent Effect (Homo sapiens) [%],Percent Effect [7] [%],Percent Effect [8] [%],Percent Effect [9] [%]
OC(CN1CCCCCCC1)c1ccc(F)cc1 (configuration not stated),0.984,10.5,-3.76,-5.28,7.33,-1.15,15.4,11.7,7.35,19.5,-11.6
COCCNc1ccc(CNC(=O)Nc2cn[nH]c2)cc1,-0.0653,20.2,-7.85,0.901,-10.5,3.42,1.06,20.9,3.45,11.4,-5.01
CN(C)C(=O)CC1CC2(CCN(c3ncccn3)CC2)c2ccccc21 (configuration not stated),-7.49,5.41,5.36,-1.25,3.32,2.92,4.14,6.8,5.94,3.66,-4.19
COCCN(C)C(=O)Cn1cccc(OC)c1=O,-0.736,5.48,-9.15,4.8,-8.53,3.99,18.4,4.06,-3.12,-1.24,-2.41
O=C(c1cnoc1)N1CCC[C@]2(C[C@@H](OCc3ccccn3)CO2)C1,-1.86,21.9,-6.83,23.6,5.56,-1.6,12.8,1.81,6.25,8.64,-6.46
CCc1nc(NCC(=O)N2CCOCC2)c2c(n1)c(C)nn2CC,-2.78,6.67,0.5,7.26,-6.09,-6.87,10.7,-5.15,2.12,5.13,-5.78
CCNC(=O)N1CCC2(C1)c1ccccc1S(=O)(=O)N2CCC(C)C (configuration not stated),-3.49,5.33,5.91,-1.77,5.99,-52.5,5.3,-14.8,1.04,0,-0.42
O=C(CN1C=Nc2ccccc2S1(=O)=O)NCCc1cccs1,-6.39,13.2,-6.07,5.67,3.08,5.04,9.56,5.08,8.37,25.9,-10.2
COc1c(CNCc2cccc(Cn3ccnc3)c2)c(C)nn1C,-5.63,21.6,-15,13.9,5.38,-11.2,10.3,37.8,4.43,18.5,-10
CN1CCN(C[C@@H]2OC[C@H]3CN(Cc4cccc(F)c4)CC[C@H]32)CC1,0.931,2.67,4.95,4.78,2.9,-53.9,7.01,-8.27,2.08,2.5,-4.33
CN(Cc1ccccc1F)C(=O)CS(=O)(=O)Cc1ccc(Cl)c(Cl)c1,0.269,10.4,6.8,0.809,2.06,-8.21,4.29,9.03,-6.67,-296,-20.3
O=C(O)c1ccn(-c2ccccc2NS(=O)(=O)c2ccccc2)n1,-4.7,0,0.362,0.187,-5.16,2.08,9.24,7.84,3.83,3.7,-5.14
CCOCCCNC(=O)c1cn(CC)nc1C,-3.21,20,-2.97,-1.34,0.982,1.58,15.3,16.9,6.35,17.9,-9.37
Cn1cc(C(=O)N[C@@H]2CN(Cc3cccs3)[C@@H]3CCCO[C@@H]32)cn1,-4.79,13.3,-3.04,-0.505,0.579,-49.6,9.74,-5.26,1.04,12.5,-7.8
CC(C)CN1CCN(Cc2nc3ccccc3[nH]2)[C@H]2CS(=O)(=O)C[C@H]21,-0.363,10.8,1.86,-1.7,-6.35,2.73,5.41,0.0398,14,23.5,-6.24
Cc1ccc(C(C)NC(=O)Cc2c(C)nc3c(c2C)c(=O)[nH]n3C)o1 (configuration not stated),-4.2,7.79,1.79,9.22,1.08,-11,10.7,1.96,1.07,6.17,1.13
CCCSCC(=O)Nc1ncn(CC(=O)NCc2ccccc2)n1,-2.05,8,-1.58,7.45,3.6,13.5,12.9,4.31,6.01,16.1,-6.22
O=C(c1cccnc1O)N(Cc1ccsc1)CC1CCCO1 (configuration not stated),0.332,13.5,-1.43,6.53,4.63,12.9,12.6,15.9,5.82,17.1,-0.939
CCOc1cc(C)nc(N2CCN(C(=O)c3ccnn3C)CC2)n1,-1.84,5.41,-0.273,4.02,3.62,-3.51,4.67,2.75,3.96,18.3,-3.83
COC[C@@H]1CC[C@H]2[C@H](CCN2C(=O)c2ccncc2F)O1,-5.45,2.7,-0.0287,17.9,2.05,2.73,-4.21,-15.4,5.38,13.6,-2.68
O=C(c1cc(Cl)c2c(c1)OCO2)N1CCN(c2nccs2)CC1,-3.24,11,-2.85,1.89,2.55,3.18,7.45,3.79,7.53,15,-3.25
Cc1ccc(SCC(=O)NS(=O)(=O)c2ccc3c(c2)OCCO3)cc1,-2.38,-10.5,2.56,-1.45,5.45,-2.68,15,3.33,-6.37,-7.32,-0.431
